From PubChem
Only some compounds are listed: those with a hit (about 7.5% of all), similar ones and a draw of the others.
FLuc modulator = qHTS profiling assay for firefly luciferase inhibitor/activator using purifed enzyme and Km concentrations of substrates (counterscreen for miR-21 project); Luciferin 4-monooxygenase (Photinus pyralis), P08659; Potency, µM (series often up to 57.5 µM), for inactives: top-dose activity change, negative = inhibition, usual class: inhibitors; AID 588342, 2011; purified FLuc, Km substrates, luminescence inhibition; hit rate 6.9% among 360,000;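 note: plate controls were vehicle for no effect and reference inhibitor for full effect; nearly all actives have a fitted effect of over 55% in size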
Target sequence (P08659 whole entry, looked up): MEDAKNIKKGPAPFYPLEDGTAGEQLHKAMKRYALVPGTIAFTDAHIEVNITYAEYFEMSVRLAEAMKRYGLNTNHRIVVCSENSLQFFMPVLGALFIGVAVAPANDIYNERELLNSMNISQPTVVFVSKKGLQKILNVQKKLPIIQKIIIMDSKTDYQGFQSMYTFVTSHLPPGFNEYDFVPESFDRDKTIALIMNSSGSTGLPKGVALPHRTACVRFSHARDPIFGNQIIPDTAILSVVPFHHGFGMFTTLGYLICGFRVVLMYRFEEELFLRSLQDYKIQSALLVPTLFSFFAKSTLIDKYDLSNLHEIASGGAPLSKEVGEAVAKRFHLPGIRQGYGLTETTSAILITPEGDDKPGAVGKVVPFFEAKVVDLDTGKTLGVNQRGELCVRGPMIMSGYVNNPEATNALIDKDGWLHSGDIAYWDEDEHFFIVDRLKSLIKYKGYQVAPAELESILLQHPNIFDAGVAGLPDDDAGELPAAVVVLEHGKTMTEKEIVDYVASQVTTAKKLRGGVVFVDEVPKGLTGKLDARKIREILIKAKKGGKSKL
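Biochemical qHTS of compounds, final roughly 60 µM downward over six points, against 10 nM purified firefly luciferase using Km concentrations of substrates (10 uM D-luciferin, 10 uM ATP) in Tris acetate pH 7.5 buffer; luminescence output.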
Luc counter = Counterscreen for Luciferase (Kinase-Glo TM) Inhibition. Luciferin 4-monooxygenase (Photuris pensylvanica), Q27757. Kinase-Glo luciferase, ATP luminescence, 8 min. Potency, µM (series often up to 38.3 µM), without a hit: at the highest dose activity change, negative = inhibition, actives largely listed as inhibitors. hit rate 0.28% among 200,000. AID 1379, 2008; note: % is set by controls: 0 for no effect and ±100 for the full control effect; nearly all actives have a fitted effect of over 60% in size
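Light output from Kinase-Glo luciferase with luciferin and 10 uM ATP in 50 mM imidazole pH 7.2, KCl, MgCl2, Tween 20, BSA; compound pin-delivered, 8-min ambient incubation, then luminescence read.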
Rab9 prom act = qHTS Assay for Rab9 Promoter Activators. Huh7 Rab9 promoter-luciferase reporter, luminescence, 24 h. hit rate 2.8% among 320,000. AID 485297, 2010. Potency, µM (series often up to 9.22 µM), for the others: at the highest dose activation, negative = inhibition, most hits filed as activators; note: % of control where 0% means no effect; nearly all actives have a fitted effect of over 60% in size
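Cell-based reporter: Huh7 stable for Rab9 promoter-driven luciferase, plated in reduced-serum medium with 10% FBS at 1500 cells/well, compound-treated 24 h at 37 °C, luminescence read after 10 min reagent.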
NPC1 promoter act = qHTS Assay for NPC1 Promoter Activators; Potency, µM (doses to about 9.22 µM), for the others: at the highest dose activation, actives largely listed as activators; hit rate 2.4% among 320,000; AID 485313, 2010; Huh7 NPC1 promoter luciferase reporter, 24 h; note: % of control where 0% means no effect; nearly all actives have a fitted effect of over 60% in size
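Compounds in DMSO were transferred onto Huh7 NPC1-luciferase reporter cells pre-incubated 2 h; after 24 h at 37 °C, Amplite reagent was dispensed and luminescence recorded 10 min later.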
SMN2 splice up = qHTS Assay for Enhancers of SMN2 Splice Variant Expression; AID 1458, 2008; hit rate 2.8% among 210,000; HEK293 SMN2-luciferase splicing reporter, luminescence, 30-36 h; Potency, µM (titrated, usually from 46.1 µM), inactives show at the highest dose activity change, positive = activation, usual class: activators; note: % of control where 0% means no effect; nearly all actives have a fitted effect of over 55% in size
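qHTS luciferase splicing reporter: luminescence rises when SMN2 exon 7 is included in transfected HEK293 cells. Compound exposure lasted 30-36 h at 37C, with 4.5 mM final sodium butyrate as control, followed by a ONE-Glo read.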
ELG1 genotox = qHTS screen for small molecules that induce genotoxicity in human embryonic kidney (HEK293T) cells expressing luciferase-tagged ELG1 | HEK293T ELG1-luciferase reporter, luminescence, 16 h | Potency, µM (highest dose often 46 µM), without a hit: at the highest dose activity change, positive = activation, usual class: activators | hit rate 1.3% among 330,000 | AID 504466, 2011; note: % of control where 0% means no effect; nearly all actives have a fitted effect of over 60% in size
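Genotoxicity was scored as increased ELG1-luciferase reporter signal, measured by ONE-Glo luminescence (30 min, room temperature). Compound or vehicle exposure of the HEK293T reporter cells lasted 16 hr at 37°C.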
An asterisk follows results filed as active; ? = inconclusive; · = no result shown; ! = not active in a repeat; [ ] = dose if it differs, or a comment. Calls come from the whole dose curve; as a rule, active = well fitted curve in the direction sought with a large enough effect; inconclusive = small, poorly fitted or top-dose-only effect, or another doubt; inactive = no such curve, though single readings can be large; an effect the other way counts as inactive or inconclusive. Potency is the fitted concentration of half-maximal effect.

SMILES	FLuc modulator	Luc counter	Rab9 prom act	NPC1 promoter act	SMN2 splice up	ELG1 genotox
CCc1cccc(CC)c1NC(=O)C(CC)n1nc(C)n2c(cc3cc(C)ccc32)c1=O (stereo unspecified)	1.1%	·	·	·	7.4%	·
CN(CCC1CCOCC1)C(=O)c1cc(COc2c(F)cccc2F)on1	-6.4%	·	13.7%	-1.5%	·	4.9%
COc1ccccc1C(=O)NNC(=O)c1ccncc1	-16.4%	1.1%	12.9%	10.4%	-9.8%	7.4%
COc1cc(/C=N/n2cnnc2)ccc1OCc1ccc(C)cc1	?	1.3%	12.5%	4.6%	20.8%	23.1µM*
CC(=O)Oc1ccc(/C=N/NC(=S)Nc2ccccc2)cc1	?	0.0%	3.98µM*	3.16µM*	11.2µM*	9.2µM*
COCCCN(C(=O)c1ccccc1)c1nc(-c2ccc(OC)cc2)cs1	-8.3%	·	4.9%	1.7%	·	-5.2%
O=C(N/N=C1\CCCc2ccccc21)c1cccc(Br)c1	?	-1.3%	15.2%	20.2%	?	4.0%
Cc1nccc(-c2sc(-c3cccs3)nc2C)n1	15.1µM*	·	?	-2.6%	·	?
N#C/C(=C\c1c[nH]c2ccccc12)C(=O)NCC1CCCO1 (stereo unspecified)	16.9µM*	-0.9%	29.3%	17.8%	·	?
Cc1ccc(S(=O)(=O)NC(C)C(=O)OCC(=O)N(C)c2ccccc2)cc1 (stereo unspecified)	-0.9%	·	-2.3%	-0.4%	·	-0.5%
Cc1[nH]c2ccccc2c1/C=N/Nc1nc(Nc2ccc(F)cc2)nc(N2CCOCC2)n1	16.9µM*	1.1%	-1.0%	0.8%	-13.0%	-9.6%
COc1ccc(-c2csc(NC(=O)c3ccc(S(C)(=O)=O)cc3)n2)cc1	?	0.0%	?	21.2%	0.4%	7.7%
COc1ccc(CNC(=O)CSc2nnc(C)c3c(C)n(-c4ccccc4)nc23)c(OC)c1	-15.2%	·	·	·	·	·
CCOc1c2ccc(C(=O)NCc3ccc(C)cc3)cc2nn1CC	-0.5%	2.7%	-4.9%	-1.9%	12.6µM*	0.0%
CC(C)OC(=O)c1cccc(C(=O)Oc2ccc(Br)cc2)n1	9.53µM*	-4.9%	-4.6%	-3.9%	1.2%	0.1%
Cn1c(SCC(=O)NC2CC2)nnc1-c1cccs1	?	·	3.98µM*	3.98µM*	·	26.1%
Cc1occc1C(=O)NCCc1cccc(Cl)c1	21.3µM*	-8.7%	3.98µM*	?	?	?
O=C(NC(=S)Nc1cccc(NC(=S)NC(=O)c2ccco2)n1)c1ccco1	-4.3%	1.7%	2.2%	0.9%	-6.5%	3.8%
CCOc1ccc(CNC(=O)c2cccc(NC(=O)N3CCSc4ncccc43)c2)cc1OC	-2.7%	·	·	·	·	·
CSc1ncc(Cl)c(C(=O)N(Cc2ccc(C)cc2)C2CCS(=O)(=O)C2)n1 (stereo unspecified)	6.4%	·	·	·	2.0%	·
Cc1cccc(-n2ncc3c(NCc4cccs4)ncnc32)c1	9.53µM*	-5.0%	?	3.55µM*	10µM*	?
CCC1(CC)NC(=O)N(CC(=O)Nc2cccc3ccccc23)C1=O	·	·	·	·	·	2.0%
Cc1ccccc1CC(=O)N1CCCC(CNC(=O)c2ccc(F)cc2)C1 (stereo unspecified)	0.4%	·	-1.1%	7.7%	·	0.4%
O=C(NCc1ccccc1)c1ccc(NC(=O)c2nsc3ccccc23)cc1	6.01µM*	·	·	·	·	·
CCOc1cccc2cc(C(=O)NCc3ccc(C)cc3)c(=N)oc12	15.1µM*	·	-2.9%	-5.1%	·	2.6%
SMILES	FLuc modulator	Luc counter	Rab9 prom act	NPC1 promoter act	SMN2 splice up	ELG1 genotox
C/C=C\C=C/C(=O)Nc1cccc(C2=NOC3(C2)C[C@@H](C(N)=O)N(C(=O)/C=C/C=C\C)C3)c1 (stereo partly specified)	19µM*	·	5.0%	8.2%	·	6.1%
COC(=O)c1ccc([N+](=O)[O-])cc1N1C(=O)C2C3CCC(C3)C2C1=O (stereo unspecified)	1.0%	2.0%	-0.3%	18.2%	-7.7%	-2.4%
Cc1cc(/C=C(\C#N)C(=O)NCc2ccco2)c(C)n1-c1cccnc1	15.1µM*	·	?	?	·	?
COc1cccc(C(=O)NCC(=O)N/N=C/c2ccc3c(c2)OCO3)c1	23.9µM*	·	0.9%	3.5%	·	6.2%
CC(C)(C)c1cc(C2=CSC3=NCCN23)cc(C(C)(C)C)c1O	1.6%	·	0.8%	1.8%	·	-10.1%
O=C(Nc1ccccc1O)c1cc2cc(Br)ccc2oc1=O	?	·	?	3.55µM*	·	?
O=C(CSc1ccc(Cl)cc1)Nc1ccc(-c2nc3ccccc3[nH]2)cc1	-3.0%	-1.1%	?	20.6%	7.94µM*	16.4%
O=C(Nc1ccc(OC(F)(F)F)cc1)C(Cc1ccccc1)NS(=O)(=O)c1cccc2nsnc12 (stereo unspecified)	4.8%	·	·	·	-30.9%	·
COc1cc(/C=N/Nc2nc(=O)[nH]nc2C)ccc1O	?	·	-0.9%	-4.6%	·	4.1%
COc1ccc(Nc2cc(C(=O)NC3CCCC3)c3ccccc3n2)c(OC)c1	?	·	3.1%	-5.6%	-24.5%	-1.1%
COc1ccccc1C(=O)NCCC(=O)NCc1ccccn1	2.9%	·	2.9%	-7.6%	·	1.5%
COC(=O)C1C(=O)c2c([nH]c(C(=O)OC3CCCC3)c2C)CC1C (stereo unspecified)	2.39µM*	13.1%	·	·	14.1µM*	·
Nc1cc(-c2ccccc2)nn1S(=O)(=O)c1ccc(Br)cc1	-0.4%	-1.4%	6.4%	0.8%	-34.6%	0.1%
COc1ccc2c(c1)CC(NC(=O)Nc1ccc(NC(C)=O)cc1)CO2 (stereo unspecified)	-0.8%	·	·	·	·	·
CCC(=O)Nc1cc2nn(-c3ccc(OC)cc3)nc2cc1C	0.301µM*	-7.7%	?	0.1µM*	-9.2%	0.411µM*
COc1ccccc1CNC(=O)COC(=O)c1cccc(-n2cnnn2)c1	-2.1%	·	5.9%	-1.7%	·	-1.3%
CC1CCN(C(=O)c2cc3ccccc3c(=O)o2)CC1	?	-1.3%	1.1%	14.6%	25.2%	8.6%
Cc1ccccc1Nc1nc(-c2sc(NC(=O)c3ccco3)nc2C)cs1	?	-0.8%	1.5%	-0.4%	-6.4%	-1.5%
CN1C(=O)/C(=N\OC(=O)c2cccc3ccccc23)c2ccccc21	10.7µM*	-0.9%	9.0%	1.5%	-10.5%	5.4%
Cc1cc(Cl)ccc1OCC(=O)N(Cc1ccco1)Cc1ccccc1F	?	·	·	·	-38.6%	·
CC1=NN(c2ccccc2)C(=O)C1C(=O)c1ccccc1 (stereo unspecified)	-12.8%	1.6%	-3.3%	-1.0%	-3.6%	-4.5%
